Each structure is given as a SMILES string. Activity calls are given as the source filed them. How the calls were made is not given here.

Chain of Protein kinase 7 (PK7), Plasmodium falciparum 3D7 (PF3D7_0213400) (Q7YTF7 1-343): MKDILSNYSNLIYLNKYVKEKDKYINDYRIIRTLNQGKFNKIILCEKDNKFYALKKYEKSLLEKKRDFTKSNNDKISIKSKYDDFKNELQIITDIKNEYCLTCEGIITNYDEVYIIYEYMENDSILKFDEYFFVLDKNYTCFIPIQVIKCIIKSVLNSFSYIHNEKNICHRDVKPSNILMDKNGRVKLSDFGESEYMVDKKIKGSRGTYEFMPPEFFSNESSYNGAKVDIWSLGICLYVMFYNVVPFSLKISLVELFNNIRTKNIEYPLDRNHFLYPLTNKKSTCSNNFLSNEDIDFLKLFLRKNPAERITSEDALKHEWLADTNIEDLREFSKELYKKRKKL

This assay addresses Protein kinase 7 (PK7), Plasmodium falciparum 3D7 (PF3D7_0213400) (UniProt Q7YTF7). Briefly: inhibition of Plasmodium PK7 catalytic activity – biochemical, TCAMS antimalarial set, Kinase-Glo luminescence (AID 1159587). Conditions: recombinant PfPK7, Kinase-Glo ATP depletion luminescence.
Regarding `Cc1ccc(Nc2nccc(Nc3ccc4c(C)[nH]nc4c3)n2)cc1F`, the result was inactive.

For the compound `CCCC(CC)n1ccc2c3c(N)nc(N)nc3ccc21` (stereo not given), the outcome was inactive.

As for `COc1ccc2nccc([C@@H](O)CN3CCC(NC(=O)c4ccc(Cl)c([N+](=O)[O-])c4)CC3)c2c1`, the outcome was inactive.

In the case of `COc1ccc2nc(C)cc(Nc3ccc(Oc4ccc5ccccc5c4)c(Cl)c3)c2c1`, the outcome was inactive.

As for `Cc1cc(F)ccc1Nc1nc(N(C)c2ccccc2)c2cc(OCCCN(C)C)ccc2n1`, the result was inactive.

For `O=[N+]([O-])c1cc2c(cc1C=NNc1nc(Nc3ccccc3)nc(Nc3ccccc3)n1)OCO2`, the outcome was inactive.

For the compound `Cn1c(=O)c2nc(-c3ccc(Cl)cc3)nnc2n(CCCC#N)c1=O`, the outcome was inactive.

In the case of `CCOC(=O)c1c(-c2ccccc2)[nH]c2c(sc3ccccc32)c1=O`, the outcome was inactive.

On to `CCCC1N=C(N)N=C(N)N1c1cccc(C(F)(F)F)c1` (stereo not given), for which the result was inactive.

For `Cc1cccc(CNc2nc(C)cc(N[C@@H](Cc3ccccc3)C(=O)NCCOc3ccccc3)n2)c1`, the outcome was inactive.

On to `Fc1ccc(Nc2ccnc3cc(-c4ccc(CNCCN5CCOCC5)o4)ccc23)c(Cl)c1`, for which the outcome was inactive.

Regarding `CCNc1cc(C(=O)N[C@@H](Cc2ccccc2)[C@H](O)CNC2CCC(C(C)(C)C)CC2)cc(N2CCCC2=O)c1` (stereo not given in full), the outcome was inactive.

For `Cc1ccc(-c2nnc(-c3ccc(C(=O)NC4CCN(Cc5ccc(C#N)cc5)CC4)cc3)o2)cc1Br`, the outcome was inactive.

As for `O=C(Nc1cc(F)cc(F)c1)N1CCOC(CCN2CCC3(CCc4ccccc43)CC2)(c2ccc(Cl)c(Cl)c2)C1` (stereo not given), the outcome was inactive.

As to `CCCC(CNCc1cccc(I)c1)CNc1cc(=O)c2ccccc2[nH]1` (stereo not given), the result was inactive.

As to `COc1ccc2nccc([C@@H](O)CN3CC[C@H](NCc4nc5c(cc4F)SCC(=O)N5)[C@H](F)C3)c2c1`, the result was inactive.

As to `Cc1ccc(F)c(C(=O)Nc2cccc(-c3nn4ccccc4c3-c3ccnc(Nc4cccc(F)c4)n3)c2)c1F`, the outcome was inactive.

Consider `Cc1cc(C(=O)OCC(N)=O)c(C)n1-c1ccc(F)cc1`, for which the outcome was inactive.

For `Cc1cccc2[nH]c(-c3ccc(-c4cccc(CNCCN(C)C)c4)cc3)nc12`, the outcome was inactive.

Take `CNC(=O)c1ccccc1Nc1nc(Nc2cccnc2)ncc1C`: the result was inactive.

Take `CCCOc1ccc(C(F)(F)F)cc1NC(=O)c1nc2nc(C)cc(C)n2n1`: the result was inactive.

In the case of `COc1ccc2ncc(F)c(CCN3C[C@H](CNCc4ccc5oc(=O)ccc5c4)[C@H](O)C3)c2n1`, the result was inactive.

As for `CC(Oc1ccc(Cl)cc1)C(=O)Nc1cc(C(F)(F)F)ccc1-n1cncn1` (stereo not given), the result was inactive.

With `Cc1ncc(CN2CCC(C(=O)Nc3ccc(-c4nc5ccccc5o4)cc3)CC2)s1`, the result was inactive.

Take `CC(C)(CNC(=O)[C@@H]1CCCN(CCOc2ccc(Cl)cc2)C1)c1nc(-c2ccc(Cl)c(O)c2)c(-c2ccncc2)[nH]1`: the result was inactive.

Source of the values: PubChem BioAssay.
